Only some compounds are listed: those with a hit (about 4.1% of all), similar ones and a draw of the others.
RecA splice inh – Mtb RecA intein splicing inhibition; inhibition, % (no concentration beside the values); actives 0.75% (n = 290,000); P9WHJ3; cell-free RecA intein splicing, fluorescence; in the data active means inhibition above about 30%
Rv3671c protease – inhibitors of M. tuberculosis serine protease Rv3671c | AID 2606 | inhibition, % at 5.96 µM | actives 0.048% (n = 320,000) | P9WHR9; in the data active means inhibition above about 38%;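 further: extracellular domain of Rv3671c used as enzyme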
Vc quorum ag – induces V. cholerae light production without autoinducers; V. cholerae BH1578 lux reporter, luminescence, 6 h; activation, % at 18.7 µM; actives 0.16% (n = 350,000); in the data active means activation mostly above about 9.7%, no sharp cut-off
FBA Mtb inh – inhibitors of M. tuberculosis fructose-bisphosphate aldolase; AID 588726; actives 2.3% (n = 360,000); inhibition, % at 1 µM; purified M. tuberculosis FBA, fluorescence read-out; in the data active means inhibition above about 27%
Target sequence (P9WQA3 whole entry, looked up): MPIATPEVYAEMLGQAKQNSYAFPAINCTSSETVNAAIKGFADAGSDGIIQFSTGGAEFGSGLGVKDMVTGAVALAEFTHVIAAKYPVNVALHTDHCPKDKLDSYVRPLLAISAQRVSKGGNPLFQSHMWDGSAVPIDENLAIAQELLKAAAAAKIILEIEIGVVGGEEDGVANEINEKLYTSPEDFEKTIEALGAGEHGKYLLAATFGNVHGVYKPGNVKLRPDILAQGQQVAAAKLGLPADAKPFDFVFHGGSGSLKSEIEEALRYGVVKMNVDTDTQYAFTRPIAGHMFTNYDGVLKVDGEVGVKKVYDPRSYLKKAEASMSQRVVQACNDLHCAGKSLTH
GDH-TPI counter – inhibits GDH-TPI coupling enzymes, artifact for Mtb FBA screen | actives 1.2% (n = 360,000) | GDH-TPI coupled enzyme counterscreen, NADH absorbance | inhibition, % at 4.8 µM; in the data active means inhibition above about 30%
Mtb UGM inh – Mtb UDP-galactopyranose mutase inhibition. P9WIQ1. AID 504406. purified UGM, fluorescence polarization probe displacement. actives 0.06% (n = 320,000). inhibition, % at 10 µM; in the data active means inhibition above about 10%, passing the limit was not always enough
A number is an active result; n = inactive; x = not tested or not shown; + = active, no number.

SMILES | RecA splice inh | Rv3671c protease | Vc quorum ag | FBA Mtb inh | GDH-TPI counter | Mtb UGM inh
O=C(COC(=O)COc1cccc(Br)c1)NCc1ccc2c(c1)OCO2 | x | n | n | n | n | 11.2
COc1ccc(CCN2CC(C(=O)N(C)CC(=O)Nc3ccc(F)c(F)c3F)CC2=O)cc1OC (configuration not stated) | x | x | n | n | n | x
CCCC1=[N+](CC(=O)c2ccccc2)CCn2c(C)ccc21 | x | n | n | n | 35 | n
COc1cccc2c3cccc(OC)c3c3[nH]cnc3c12 | x | x | n | n | n | x
O=C(Nc1ccc(-c2nc3ccccc3o2)cc1)c1ccc2c(c1)OCO2 | n | n | n | n | 36 | n
c1ccc(C2Nc3ccccc3-c3nc4ccccc4n32)cc1 (configuration not stated) | n | n | n | 139 | n | n
CCCCn1nc(C(=O)N(C)C2CCCCC2)c2ccccc2c1=O | x | n | n | n | n | n
CCc1nc2ccc(C(=O)NCCc3c[nH]c4ccccc34)cn2c1N(C)Cc1nccn1C | x | x | n | n | n | x
Cc1ccc2nc(C)c(C(=O)N/N=C/c3ccc(N4CCOCC4)cc3)cc2c1 | n | n | n | n | 41 | n
Cc1ccc(CNC(=O)C2CCCN(S(=O)(=O)c3c(C)noc3/C=C/N(C)C)C2)cc1 (configuration not stated) | n | n | n | n | 51.6 | n
Cc1ccccc1C(=O)/C=C1\NC(=O)CS1 | x | n | n | n | 48.4 | n
COc1ccc(-c2oc3cc(OC(C)=O)cc(OC(C)=O)c3c(=O)c2OC)cc1 | x | x | n | n | n | x
COc1cc(/C=N/NC(=O)c2cnccn2)ccc1O | n | n | n | n | 34.5 | n
COc1nc(N/N=C/c2cc3c(cc2Br)OCO3)nc(N2CCOCC2)n1 | n | n | n | n | 33.0 | n
CC(=O)c1sc(NC(=O)CSC(C)C(=O)Nc2cc(C)on2)nc1-c1ccccc1 (configuration not stated) | n | n | n | n | n | n
O=C(NCCO)c1nc(NCCO)c2ccccc2n1 | n | n | n | n | n | n
CCCCCC(=O)C(=O)c1ccc(O)cc1O | n | n | n | n | 46 | n
O=C(CCC1CCCN(C(=O)CC2=CCCCC2)C1)N1CCN(c2ccccn2)CC1 (configuration not stated) | n | n | n | n | n | n
CC1Sc2ccc(S(=O)(=O)N3CCC(C(=O)Nc4ccc(Cl)cc4)CC3)cc2NC1=O (configuration not stated) | n | n | n | n | n | n
COc1ccc(NC(=O)CSc2nncn2C)cc1OC | n | n | 16.7 | n | n | n
Cc1cc(C)n2nc3ccccc3c2n1 | n | n | n | n | n | n
CCCCN1C=C(C(=O)OC)C(c2ccccc2C(F)(F)F)C(C(=O)OC)=C1 | n | n | x | n | n | n
CCOC(=O)C1CCN(C(=O)COC(=O)C23CC4CC(CC(C4)C2)C3)CC1 | x | n | n | n | n | n
Cc1cccn2c(=O)c3cc(C(=O)N4COCC4(C)C)n(Cc4ccccc4)c3nc12 | n | n | n | n | n | n
Cc1noc(/C=C/N(C)C)c1S(=O)(=O)N1CCCC(C(=O)Nc2ccccc2F)C1 (configuration not stated) | n | n | n | n | 46.5 | n
SMILES | RecA splice inh | Rv3671c protease | Vc quorum ag | FBA Mtb inh | GDH-TPI counter | Mtb UGM inh
COc1cc(/C=N/NC(=O)c2nc3ccccn3c2C)cc(OC)c1O | n | n | n | n | n | n
OCc1ccc(-c2cncc3nccn23)cc1 | x | x | n | + | n | x
CCCCNC(=S)N/N=C/c1cccc(OCC)c1O | n | n | n | n | 33.3 | n
Cc1ccc(/C=N/NC(=O)c2ccccn2)o1 | n | n | n | n | n | n
CC(CCc1ccccc1)NC(=O)CCNC(=O)c1ccccc1Cl (configuration not stated) | x | n | n | n | n | n
CN1C(=O)C2(Nc3ccccc3-c3nc4ccccc4n32)c2ccccc21 (configuration not stated) | n | n | n | n | n | n
O=C(N/N=C/c1ccc2c(c1)OCO2)c1ccc2ccccc2n1 | n | n | n | n | 32.2 | n
CN1CCN(S(=O)(=O)c2ccc(Nc3cccc(Cl)c3)c([N+](=O)[O-])c2)CC1 | x | n | n | n | n | n
COc1cc(/C=N/NC(=S)NCCN2CCOCC2)cc(OC)c1O | n | n | n | n | 49.5 | n
COCCCNC(=O)c1ccc2c3c(onc13)-c1ccccc1C2=O | 37 | n | n | n | n | n
Cc1ccc2oc(-c3ccc(NC(=O)c4ccc5c(c4)OCO5)cc3)nc2c1 | n | n | n | n | n | n
CCOC(=O)c1cc(-c2ccc(/C=N\n3cnnc3)o2)ccc1Cl | n | n | n | n | 47 | n
CCC(C)NC(=O)c1cn(CCOC)c(=O)c2c1c1ccccc1n2C (configuration not stated) | n | n | n | n | n | n
N#C/C(=C\c1ccc2c(c1)OCCO2)C(=O)Nc1ccc(C(=O)O)cc1 | n | n | n | n | n | n
CCOC(=O)N1CCC(Nc2c(-c3ccc(C)cc3)c(=O)c2=O)CC1 | n | n | n | n | 36 | n
COC(=O)c1cc(=O)nc2sc(-c3ccc(F)cc3)nn12 | n | n | n | n | n | n
O=C(CCl)Nc1ccccc1C(=O)Nc1ccc2c(c1)OCO2 | 38 | n | n | n | n | n
CCOC(=O)Cc1csc(NC(=O)CSc2nccn2C)n1 | n | n | n | n | n | n
CCOC(=O)c1ccc(Nc2ncnc3ccccc23)cc1 | n | n | n | n | 57 | n
CCOC(=O)C1=C(C)OC(N)=C(C#N)C1c1ccc(C)s1 (configuration not stated) | n | n | n | n | n | n
CCOC(=O)N1CCN(c2c(-c3ccc(C)cc3)c(=O)c2=O)CC1 | x | n | n | n | 34 | n
CCCC(=O)Nc1c2c(nc3ccccc13)N(c1ccccc1)CC2 | n | n | n | 191.7 | n | n
Cc1ccc(C(=O)NCCc2nnc3ccc(NCc4ccc5c(c4)OCO5)nn23)cc1 | n | n | n | n | n | n
CCOC(=O)c1sc(-c2cccs2)nc1C | n | n | n | n | n | n
Cc1ccc(N=c2oc3cc(O)ccc3cc2C(N)=O)cc1 | n | n | n | + | n | n
SMILES | RecA splice inh | Rv3671c protease | Vc quorum ag | FBA Mtb inh | GDH-TPI counter | Mtb UGM inh
Cc1cc(=O)oc2cc(O)ccc12 | n | n | n | + | n | n
C=CCOc1cccc(/C=N/NC(=O)C(=O)NCc2ccco2)c1 | n | n | n | n | n | n
CCCCC(=O)Nc1ccc(Cl)cn1 | n | n | n | n | n | n
CCOC(=O)c1cc2c(nc1N)CC(C)(CC)OC2 (configuration not stated) | n | n | n | 111.9 | n | n
O=C1CS/C(=C/C(=O)c2ccccc2)N1 | n | n | n | n | 44.4 | n
COC(=O)C1=C(C)NC(C)=C(C(=O)OC)C1c1cn(-c2ccccc2)nc1-c1ccco1 | n | n | n | n | 33.7 | n

Assay outcomes (PubChem BioAssay)
